Assay [1] deals with Glucocorticoid receptor (Homo sapiens) (UniProt P04150). Nature of the assay: qHTS assay for small molecule agonists of glucocorticoid receptor signaling (AID 588532; active = well fitted curve in the direction sought with a large enough effect in the signal ratio, with a control signal flat; the % refers to the signal ratio;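 note: 100% = dexamethasone at 0.1 µM and 0% = DMSO only wells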). Particulars: HeLa MMTV-bla, beta-lactamase ratio, agonist, 18 h; activation: stronger effect = higher value, percent of dexamethasone control, DMSO zero. A digest of the protocol:
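Agonist-mode qHTS: GRE-driven beta-lactamase in HeLa cells exposed 18 h to titrated compounds (up to 92 uM), then CCF4 ratio read after 2 h at RT; Hill-fitted EC50, efficacy relative to 0.1 uM dexamethasone.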
In general terms: In qHTS, concentration-response curves come from the screen itself.

The target is the same in assay [2]. Nature of the assay: qHTS assay for small molecule antagonists of glucocorticoid receptor signaling (AID 588533; active = well fitted inhibition curve with a large enough effect in the signal ratio, with a control signal flat, not every such curve was filed as active; the % refers to the signal ratio;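 note: cells stimulated with 2 nM dexamethasone as agonist; % is set by controls: 0 for no effect and ±100 for the full control effect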). The method, boiled down:
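Antagonist-mode qHTS: compound titrations added to GRE-bla HeLa cells, then dexamethasone 2 nM final; 18 h, 37 C. CCF4 FRET fluorescence normalized to dexamethasone and DMSO; IC50 from Hill fit.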

Assay [3] addresses Peroxisome proliferator-activated receptor delta (Homo sapiens) (UniProt Q03181). Nature of the assay: qHTS assay for small molecule agonists of peroxisome proliferator-activated receptor delta signaling (AID 588534; calls by dose curve;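 note: 0% = DMSO basal wells and 100% = positive control agonist at 10 µM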). A digest of the protocol:
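Fluorescence from CCF4 substrate cleavage by beta-lactamase reporter, read 2 hrs at RT, measured agonist activity. Compounds were tested with 18 hrs exposure at 37 C. Concentration-response data fitted to Hill equation.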

Assay [4] has as its target Peroxisome proliferator-activated receptor gamma (Homo sapiens) (UniProt P37231). Nature of the assay: qHTS assay for small molecule agonists of peroxisome proliferator-activated receptor gamma signaling (AID 588536; active = well fitted curve in the direction sought with a large enough effect in the signal ratio, with a control signal flat, not every such curve was filed as active; the % refers to the signal ratio;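 note: 0% = DMSO basal wells and 100% = rosiglitazone at 2 µM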). The method, boiled down:
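GeneBLAzer PPAR-gamma-UAS-bla HEK293 cells in 1% charcoal/dextran-treated FBS medium were treated 16 h at 37 C with compounds. Beta-lactamase activity was read by CCF4 ratio (460/530 nm). Response was normalized to 2 uM rosiglitazone (100%) and DMSO, then Hill-fitted for EC50 and efficacy.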

For assay [5], the target named is Retinoic acid receptor RXR-alpha (Homo sapiens) (UniProt P19793). Nature of the assay: qHTS assay for small molecule agonists of retinoid X receptor alpha signaling (AID 588544; calls by dose curve; note: potency is the fitted concentration of half-maximal effect;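 for activation: 0% = DMSO basal wells and 100% = reference agonist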).
Sequence of Retinoic acid receptor RXR-alpha (Homo sapiens) (P19793 whole entry, looked up): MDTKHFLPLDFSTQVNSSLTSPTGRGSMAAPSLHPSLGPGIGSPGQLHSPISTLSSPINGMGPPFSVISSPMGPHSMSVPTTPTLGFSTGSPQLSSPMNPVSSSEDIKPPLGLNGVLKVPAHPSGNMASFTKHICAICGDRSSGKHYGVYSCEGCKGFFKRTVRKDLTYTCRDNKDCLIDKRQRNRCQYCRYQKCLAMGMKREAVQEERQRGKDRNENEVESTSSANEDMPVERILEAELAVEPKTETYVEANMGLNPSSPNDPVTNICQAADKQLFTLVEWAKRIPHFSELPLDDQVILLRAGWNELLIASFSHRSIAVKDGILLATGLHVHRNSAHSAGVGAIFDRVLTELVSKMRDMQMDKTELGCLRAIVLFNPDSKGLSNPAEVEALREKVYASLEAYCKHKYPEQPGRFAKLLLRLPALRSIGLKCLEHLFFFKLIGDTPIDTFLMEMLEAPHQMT
The target of assay [6] is Thyroid hormone receptor beta (Homo sapiens) (UniProt P10828). Nature of the assay: qHTS assay for small molecule agonists of thyroid hormone receptor beta signaling (AID 588545; calls by dose curve). The method, boiled down:
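In this cell-based screen, titrated compounds act on HEK 293 cells held in medium with 2% charcoal/dextran FBS, NEAA and pyruvate for 18 hrs at 37 C. Responses are expressed relative to T3 (10 nM) as 100% and basal DMSO as 0%.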

The nature of assay [7]: qHTS assay for small molecule antagonists of retinoid X receptor alpha signaling (AID 588546; active = well fitted inhibition curve with a large enough effect in the signal ratio, with a control signal flat, not every such curve was filed as active; the % refers to the signal ratio;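 note: cells stimulated with 9-cis-retinoic acid as agonist; % is set by controls: 0 for no effect and ±100 for the full control effect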). Particulars: HEK293T RXRa-UAS-bla, beta-lactamase ratio, antagonist mode; measured here: W530 green channel, cytotoxicity proxy. A digest of the protocol:
(§1)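 Beta-lactamase reporter inhibition, read as CCF4 fluorescence ratio (ex 405, em 460/530 nm) after 2 h at RT. HEK293T UAS-bla cells, 2500/well, were stimulated with 9-cis-RA at 500 or 100 nM final alongside test compound for 18 h at 37 C.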

The target of assay [8] is Retinoic acid receptor RXR-alpha (Homo sapiens) (UniProt P19793). The assay is described as above. Particulars: HEK293T RXRa-UAS-bla, beta-lactamase ratio, antagonist mode. The method, boiled down:
as §1

In assay [9] the target is Thyroid hormone receptor beta (Homo sapiens) (UniProt P10828). Nature of the assay: qHTS assay for small molecule antagonists of thyroid hormone receptor beta signaling (AID 588547; active = well fitted inhibition curve with a large enough effect in the signal ratio, with a control signal flat, not every such curve was filed as active; the % refers to the signal ratio;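 note: cells stimulated with 0.4 nM T3 agonist during compound exposure; series mostly up to about 77 µM; % is set by controls: 0 for no effect and ±100 for the full control effect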). Particulars: TR-UAS-bla HEK293, beta-lactamase ratio, antagonist mode, 18 h. The method, boiled down: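 Inhibition of T3-driven (0.4nM final) beta-lactamase reporter activity was measured over 0.59 nM to 92 uM compound after 18 h at 37 C. The cells were GripTite HEK293 TR-UAS-bla in charcoal/dextran-stripped serum, with CCF4 ratio read-out and IC50 from Hill fits.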
Sequence of Thyroid hormone receptor beta (Homo sapiens) (P10828 whole entry, looked up): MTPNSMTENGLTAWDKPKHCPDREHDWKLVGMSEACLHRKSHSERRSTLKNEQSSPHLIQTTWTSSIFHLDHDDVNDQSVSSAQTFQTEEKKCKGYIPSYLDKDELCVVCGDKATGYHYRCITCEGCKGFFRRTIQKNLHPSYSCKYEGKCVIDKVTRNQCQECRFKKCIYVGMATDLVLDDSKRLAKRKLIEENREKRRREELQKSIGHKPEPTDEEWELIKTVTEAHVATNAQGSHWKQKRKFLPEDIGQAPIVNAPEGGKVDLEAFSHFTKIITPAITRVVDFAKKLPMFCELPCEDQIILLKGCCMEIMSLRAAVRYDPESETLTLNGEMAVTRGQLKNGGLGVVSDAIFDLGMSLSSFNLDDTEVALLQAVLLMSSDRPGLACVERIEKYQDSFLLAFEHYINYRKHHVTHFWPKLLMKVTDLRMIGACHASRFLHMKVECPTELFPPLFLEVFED

The nature of assay [10]: qHTS assay for environmental chemicals that activate the Aryl hydrocarbon Receptor (AhR) signaling pathway (AID 651777). Note: % of control where 0% means no effect; nearly all actives have a fitted effect of over 15% in size. Particulars: 1A2-DRE human hepatoma cells, luciferase, 24 h; activation: stronger effect = higher value. A digest of the protocol: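 Reporter gene assay: hepatoma cells with DRE/CYP1A2-luciferase, 24 hr compound incubation at 37 C, 5% CO2, luminescence after One-Glo (30 min, RT).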

Assay [11] deals with Peroxisome proliferator-activated receptor alpha (Homo sapiens) (UniProt Q07869). Nature of the assay: qHTS assay for small molecule agonists of the peroxisome proliferator-activated receptor alpha (PPARalpha) signaling pathway (AID 651778). Note: % of control where 0% means no effect. Particulars: PathHunter PPARalpha complementation, chemiluminescence, 6 h; max response: stronger effect = higher value. The method, boiled down: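 Chemiluminescence from complemented enzyme reported PPARalpha activation in cells after 6 hr of compound treatment at 37 C. The detection reagent was incubated for 60 min at room temperature, and compounds were scored as agonists.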
Sequence of Peroxisome proliferator-activated receptor alpha (Homo sapiens) (Q07869 whole entry, looked up): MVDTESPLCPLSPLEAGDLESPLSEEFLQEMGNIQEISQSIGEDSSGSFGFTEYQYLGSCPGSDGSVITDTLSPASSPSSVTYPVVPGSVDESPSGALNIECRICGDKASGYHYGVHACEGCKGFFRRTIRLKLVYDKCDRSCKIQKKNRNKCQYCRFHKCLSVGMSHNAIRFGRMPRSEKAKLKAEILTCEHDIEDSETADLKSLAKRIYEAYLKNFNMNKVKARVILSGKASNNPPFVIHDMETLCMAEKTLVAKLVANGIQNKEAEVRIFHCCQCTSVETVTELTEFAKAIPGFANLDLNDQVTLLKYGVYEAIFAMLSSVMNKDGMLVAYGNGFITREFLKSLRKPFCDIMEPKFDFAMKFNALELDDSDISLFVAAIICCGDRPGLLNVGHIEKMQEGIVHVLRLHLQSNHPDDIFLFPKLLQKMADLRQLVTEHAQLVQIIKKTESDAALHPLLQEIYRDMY

Assay [12] in a line: qHTS assay for small molecule agonists of the antioxidant response element (ARE) signaling pathway measured by Nrf2-dependant transcriptional activity (AID 720636; active = well fitted curve in the direction sought with a large enough effect in the repeat runs; an effect the other way counts as inactive or inconclusive;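 note: HepG2 cells with an ARE-driven luciferase reporter; % of control where 0% means no effect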). A digest of the protocol:
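Nrf2-dependent transcription is measured in ARE-luc HepG2 cells: compound is applied for 16 hr at 37 C after a 6 hr attachment period, and luciferase activity is quantified by luminescence using ONE-Glo.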

Assay [13] in a line: qHTS assay for cell viability of HEK293 cells (AID 743288). Note: % is set by controls: 0 for no effect and ±100 for the full control effect; nearly all actives have a fitted effect of over 50% in size. Particulars: ATP luminescence (CellTiter-Glo), 18 h; max response: stronger effect = lower value. The method, boiled down: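 Environmental chemicals tested in qHTS format against parental HEK293 cells; 18 h treatment, 37 C; read-out ATP luminescence (CellTiter-Glo), 30 min RT development.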
The nature of assay [14]: qHTS assay for cell viability of the p53RE-bla HCT-116 cell line (AID 743292). Note: % is set by controls: 0 for no effect and ±100 for the full control effect; nearly all actives have a fitted effect of over 55% in size. The method, boiled down:
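ATP-based luminescence, 16 h compound exposure at 37 C, p53RE-bla HCT-116 cells at 4,000/well.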

In assay [15] the target is Nuclear receptor subfamily 1 group I member 2 (Rattus norvegicus) (UniProt Q9R1A7). Nature of the assay: qHTS assay for small molecule activators of the rat pregnane X receptor (rPXR) signaling pathway (AID 651751; call rule not given here; note: 0% is about no effect). Particulars: rPXR reporter cells, luciferase (One-Glo), 24 h.
Sequence of Nuclear receptor subfamily 1 group I member 2 (Rattus norvegicus) (Q9R1A7 whole entry, looked up): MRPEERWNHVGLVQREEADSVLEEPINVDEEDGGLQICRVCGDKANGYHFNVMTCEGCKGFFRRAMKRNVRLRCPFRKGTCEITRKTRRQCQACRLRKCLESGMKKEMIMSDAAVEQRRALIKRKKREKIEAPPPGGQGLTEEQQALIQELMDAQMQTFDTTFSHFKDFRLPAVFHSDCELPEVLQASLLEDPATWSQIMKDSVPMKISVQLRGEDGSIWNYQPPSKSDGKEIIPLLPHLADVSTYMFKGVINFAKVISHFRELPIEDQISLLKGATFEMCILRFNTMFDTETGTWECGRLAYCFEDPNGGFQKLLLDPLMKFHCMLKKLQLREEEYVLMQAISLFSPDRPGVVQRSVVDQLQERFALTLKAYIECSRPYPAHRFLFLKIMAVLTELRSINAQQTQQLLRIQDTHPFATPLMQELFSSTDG
The nature of assay [16]: qHTS assay for small molecule activators of the p53 signaling pathway (AID 651743; active = well fitted activation curve with a large enough effect in the signal ratio, not every such curve was filed as active; the % refers to the signal ratio; note: series mostly up to about 92 µM; % of control where 0% means no effect). Particulars: HCT-116 p53RE-bla, beta-lactamase FRET ratio, 16 h; activation: stronger effect = higher value. A digest of the protocol:
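Read-out is fluorescence intensity from the LiveBLAzer B/G FRET substrate, added for 2 hours at room temperature after HCT-116 p53RE-bla cells had been incubated with compounds for 16 hours at 37 C.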

A short description of assay [17]: qHTS assay for small molecule agonists of the antioxidant response element (ARE) signaling pathway measured by Nrf2-dependant transcriptional activity - cell viability counter screen (AID 720653; active = well fitted curve in the direction sought with a large enough effect in the repeat runs; an effect the other way counts as inactive or inconclusive; note: % is set by controls: 0 for no effect and ±100 for the full control effect). Particulars: ARE-bla HepG2 viability, CellTiter-Glo ATP luminescence, 16 h; max response: stronger effect = lower value. The method, boiled down: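 Cytotoxicity counter screen: intracellular ATP quantified by CellTiter-Glo luminescence in the same ARE-bla HepG2 plates, after 16 h compound exposure and a 2 h beta-lactamase substrate step.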

The target of assay [18] is Estrogen receptor (Homo sapiens) (UniProt P03372). Nature of the assay: qHTS assay for small molecule agonists of estrogen receptor alpha signaling (AID 588514; calls by dose curve;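 note: 0% = vehicle only and 100% = reference agonist; nearly all actives have a fitted effect of over 70% in size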). A digest of the protocol:
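Cells were plated at 5000/well, incubated 4 hrs at 37 C, dosed with compound titration series, incubated 18 hrs at 37 C, loaded with CCF4 dye for 2 hrs at RT, then fluorescence was read.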

The nature of assay [19]: qHTS assay for small molecule antagonists of peroxisome proliferator-activated receptor delta signaling (AID 588535; active = well fitted inhibition curve with a large enough effect in the signal ratio, with a control signal flat, not every such curve was filed as active; the % refers to the signal ratio;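 for max response: cells co-treated with a PPAR-delta agonist as stimulator during compound exposure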). Particulars: HEK293T PPARd-UAS-bla, beta-lactamase FRET ratio, 18 h; 460 nm channel. A digest of the protocol:
(§2)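 HEK293T PPAR-delta-UAS-bla cells, 4000/well, 2% charcoal/dextran FBS; 5 h 37 C; cpd titration; 18 h 37 C; CCF4 2 h RT; FI 460/530 nm; Hill fit → IC50, efficacy.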

The target of assay [20] is Peroxisome proliferator-activated receptor delta (Homo sapiens) (UniProt Q03181). Described as above. A digest of the protocol:
as §2

Results filed as inconclusive are left out. The source made the active and inactive calls. Unless noted, calls come from the whole dose curve; as a rule, active = well fitted curve in the direction sought with a large enough effect; inconclusive = small, poorly fitted or top-dose-only effect, or another doubt; inactive = no such curve, though single readings can be large; an effect the other way counts as inactive or inconclusive.

The results in this text go back to PubChem BioAssay (NCATS).

Sequence of Peroxisome proliferator-activated receptor gamma (Homo sapiens) (P37231 whole entry, looked up): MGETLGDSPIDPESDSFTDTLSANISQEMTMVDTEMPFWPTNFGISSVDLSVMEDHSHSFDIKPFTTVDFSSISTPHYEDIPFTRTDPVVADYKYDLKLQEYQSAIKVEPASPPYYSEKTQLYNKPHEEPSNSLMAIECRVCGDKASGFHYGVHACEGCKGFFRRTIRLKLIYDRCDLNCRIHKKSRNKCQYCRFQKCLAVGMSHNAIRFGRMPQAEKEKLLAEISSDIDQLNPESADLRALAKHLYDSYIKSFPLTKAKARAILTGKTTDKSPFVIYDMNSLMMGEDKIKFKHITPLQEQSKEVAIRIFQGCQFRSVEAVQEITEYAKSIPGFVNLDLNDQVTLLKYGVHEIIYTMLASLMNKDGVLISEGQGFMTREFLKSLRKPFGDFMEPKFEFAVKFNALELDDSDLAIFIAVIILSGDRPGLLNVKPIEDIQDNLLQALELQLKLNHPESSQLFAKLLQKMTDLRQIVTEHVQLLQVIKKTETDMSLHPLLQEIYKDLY
Sequence of Glucocorticoid receptor (Homo sapiens) (P04150 whole entry, looked up): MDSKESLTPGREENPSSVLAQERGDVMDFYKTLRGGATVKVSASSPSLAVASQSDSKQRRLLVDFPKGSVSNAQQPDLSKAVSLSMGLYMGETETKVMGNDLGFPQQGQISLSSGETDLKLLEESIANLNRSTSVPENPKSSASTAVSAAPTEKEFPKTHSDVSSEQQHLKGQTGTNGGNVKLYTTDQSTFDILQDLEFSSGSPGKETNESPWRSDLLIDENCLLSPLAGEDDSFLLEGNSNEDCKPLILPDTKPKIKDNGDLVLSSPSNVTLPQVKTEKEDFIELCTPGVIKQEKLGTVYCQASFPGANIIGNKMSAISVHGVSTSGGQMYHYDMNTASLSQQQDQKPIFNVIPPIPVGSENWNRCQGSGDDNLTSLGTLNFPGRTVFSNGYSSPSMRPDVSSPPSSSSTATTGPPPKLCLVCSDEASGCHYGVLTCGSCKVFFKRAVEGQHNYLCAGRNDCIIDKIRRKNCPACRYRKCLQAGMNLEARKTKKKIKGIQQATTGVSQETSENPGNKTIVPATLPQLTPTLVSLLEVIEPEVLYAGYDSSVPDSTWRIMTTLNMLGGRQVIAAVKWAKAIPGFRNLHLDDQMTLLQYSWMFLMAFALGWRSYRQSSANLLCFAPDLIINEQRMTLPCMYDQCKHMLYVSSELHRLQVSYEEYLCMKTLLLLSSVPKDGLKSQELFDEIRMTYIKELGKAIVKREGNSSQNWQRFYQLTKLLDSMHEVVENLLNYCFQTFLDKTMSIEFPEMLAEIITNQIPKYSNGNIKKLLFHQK
Sequence of Peroxisome proliferator-activated receptor delta (Homo sapiens) (Q03181 whole entry, looked up): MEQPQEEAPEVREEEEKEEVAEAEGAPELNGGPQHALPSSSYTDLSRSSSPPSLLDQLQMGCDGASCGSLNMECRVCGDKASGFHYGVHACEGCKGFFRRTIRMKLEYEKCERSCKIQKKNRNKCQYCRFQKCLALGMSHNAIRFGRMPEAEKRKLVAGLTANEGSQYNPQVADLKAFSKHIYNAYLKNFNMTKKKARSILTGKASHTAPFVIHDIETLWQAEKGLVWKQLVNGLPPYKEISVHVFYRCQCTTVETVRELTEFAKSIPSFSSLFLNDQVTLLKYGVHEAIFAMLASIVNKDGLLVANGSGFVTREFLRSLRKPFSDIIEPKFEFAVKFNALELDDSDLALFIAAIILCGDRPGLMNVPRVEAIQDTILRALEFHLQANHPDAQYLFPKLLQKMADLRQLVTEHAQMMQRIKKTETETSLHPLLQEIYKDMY
Sequence of Estrogen receptor (Homo sapiens) (P03372 whole entry, looked up): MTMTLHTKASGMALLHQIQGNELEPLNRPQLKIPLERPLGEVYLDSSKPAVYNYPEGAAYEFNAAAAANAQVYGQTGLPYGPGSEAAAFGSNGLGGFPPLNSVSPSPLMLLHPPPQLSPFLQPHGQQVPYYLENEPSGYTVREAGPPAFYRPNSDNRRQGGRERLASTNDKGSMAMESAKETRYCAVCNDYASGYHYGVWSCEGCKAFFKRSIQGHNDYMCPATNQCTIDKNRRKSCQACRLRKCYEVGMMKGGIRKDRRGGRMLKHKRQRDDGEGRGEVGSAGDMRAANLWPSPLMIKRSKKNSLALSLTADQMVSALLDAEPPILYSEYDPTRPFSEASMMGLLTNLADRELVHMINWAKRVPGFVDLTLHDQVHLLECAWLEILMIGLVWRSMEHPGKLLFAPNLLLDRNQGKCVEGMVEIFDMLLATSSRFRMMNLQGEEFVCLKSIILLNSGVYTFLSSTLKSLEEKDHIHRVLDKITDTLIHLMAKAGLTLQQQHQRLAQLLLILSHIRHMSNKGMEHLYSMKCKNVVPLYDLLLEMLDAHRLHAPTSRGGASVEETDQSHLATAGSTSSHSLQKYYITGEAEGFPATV

On to `CCSCc1ccccc1OC(=O)NC`, for which the activation in assay [1] was 1.02% (inactive); in [10], 0.553% (inactive). The Potency result in assay [2], in assay [4], in assay [5], in assay [6], in assay [12] and in [14] was “inactive” in each case. Moreover, in assay [3], the result was inactive. Moreover, the max response in assay [7] was -7.11%; in assay [8], -13% (inactive); in [11], -0.372% (inactive); in assay [13], -9.67% (inactive); in [15] it was 0.0425% (inactive). Also, in assay [9], the activity change % (negative = inhibition) was -8.58% (inactive).

As to `CCOP(=S)(OCC)Oc1nc(Cl)n(C(C)C)n1`, the figures for the activation in assay [1] and in assay [16] were 12.9% (inactive) and -5.02% (inactive), respectively. Moreover, the Potency result in assay [4], in assay [6] and in assay [12] was “inactive” each time. In addition, the max response in assay [7] is 10.5%; in assay [8], 14.2% (inactive); in [11] it was 0.789% (inactive); in assay [17], -6.76% (inactive); in [13] it was 6.35% (inactive).

Take `CCOP(=O)(OCC)SCCSCC`: the Potency entry in assay [18], in assay [4], in assay [6] and in [14] was “inactive” in each case. For the same compound, the Potency in [5] was 44.7 µM (active). For the same compound, the max response in assay [7] was -5.85%; in [8] it was 3.44% (inactive); in assay [11], -1.58% (inactive); in [13] it was -2.44% (inactive); in [15], 3.51% (inactive). Moreover, the activity change % (negative = inhibition) in [9] was -4.38% (inactive). The activation was 1.72% (inactive) in assay [16] and 1.43% (inactive) in assay [10].

In the case of `CNC(=S)S`, the values for the activation in [1] and in assay [10] were -6.24% (inactive) and 0.794% (inactive), respectively. Further, the Potency entry in assay [2], in [20], in [4], in assay [5], in assay [12] and in assay [14] was “inactive” throughout. In addition, the call in assay [3] was inactive. For the same compound, the max response in assay [19] is -6.57%; in assay [7], -10.7%; in assay [8], -13.7% (inactive); in [11], -2.07% (inactive); in assay [17], -4.46% (inactive); in [13] it was -18% (inactive). The max response in assay [15] was 0.745% (inactive).

Turning to `CCOP(=O)(NC(C)C)Oc1ccc(S(C)(=O)=O)c(C)c1` (stereo not drawn), the Potency result in assay [18], in [2], in assay [4], in assay [12] and in assay [14] was “inactive” throughout. The activation in assay [1] is 2.64% (inactive); in [16], 0.006% (inactive); in [10], 1.16% (inactive). Moreover, the compound was classed as inactive in assay [3]. Moreover, the max response was -11.4% in assay [7]; 6.87% (inactive) in [8]; -2.16% (inactive) in assay [11]; -4.32% (inactive) in [17]; -9.88% (inactive) in assay [13]; 4.77% (inactive) in assay [15]. Besides, the activity change % (negative = inhibition) in assay [9] was 9.01% (inactive).

Consider `O=P(O)(O)CN(CP(=O)(O)O)CP(=O)(O)O`, for which the activation in assay [1] was 4.25% (inactive); in [16], -5.96% (inactive); in assay [10], 0.682% (inactive). Also, the Potency result in [2], in assay [20], in assay [4], in assay [6], in assay [12] and in assay [14] was “inactive” throughout. In addition, in [3], the call was inactive. Also, the max response was 1.59% in [19]; -13.3% in [7]; -32% (inactive) in [8]; 4.68% (inactive) in [11]; -0.727% (inactive) in [17]; -8.91% (inactive) in assay [13]. Moreover, the max response in [15] was -1.66% (inactive). The activity change % (negative = inhibition) in assay [9] is -9.36% (inactive).
